The results in this text go back to PubChem BioAssay.

Active and inactive are the calls of the source. Unless noted, the rule behind the calls is not given here.

The nature of assay [1]: compounds altering circadian rhythm period length – cell-based, LOPAC library, luminescence reporter (AID 2774).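 Note: values are relative to mean of DMSO wells on each plate.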 To be noted: circadian reporter cells, at 7 µM, actives lie on both sides.
The subject of assay [2] is Hepatitis C virus NS3 helicase. Nature of the assay: blockers of NS3h binding to ssDNA – biochemical, fluorescence polarization, LOPAC1280 library, primary screen (AID 687035; in the data active = inhibition above about 37%). The note with it: Purified HCV NS3 helicase, Cy5-dT15 ssDNA binding fluorescence polarization; stronger effect = higher value; concentration not given here. Background: Polarisation of emitted light reports the rotation of a fluorescent probe.

Assay [3] is described as follows: compounds altering Cy5-DNA-NS3h complex signal – biochemical, LOPAC1280, artefact control for HCV NS3 helicase inhibitor project (AID 687037). To be noted: Cy5-DNA-NS3h complex fluorescence interference counterscreen.
Assay [4] is described as follows: viability loss with induced miR-34 in A549 – imaging, A549 dox-inducible miR-34, nuclei and caspase counts, primary screen (AID 1347080;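 active = compounds whose cell count with miR-34 switched on is under 0.7 times the count with it off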). To be noted: A549 miR-34 inducible, Hoechst nuclei count, 48 h.
Assay [5] in a line: blockers of cellular phospholipid synthesis – cell-based, LOPAC library, screen 4, primary screen (AID 1347384). To be noted: animal cells, phospholipid biosynthesis inhibition screen; at 10 µM.
The nature of assay [6]: galactose survival enhancers in mitochondrial complex I cybrids – cell-based, galactose medium, ATP luminescence, primary screen (AID 1645843;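 active = z-score of at least 1.8 in each of two replicates, scored against plate mean and spread of sample wells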;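 note: positive z means more ATP and so rescue of galactose-driven cybrid death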). The note with it: complex I mutant cybrid cells, 72 h, stronger effect = higher value.
Setting [7] is: stronger effect = lower value, cell number ratio, induced over uninduced.
Setting [8] is: measured here: relative caspase fold change +Dox/-Dox.
The mark [9] stands for this setting: measured here: total cells with miR-34 induction, stronger effect = lower value.
[10] abbreviates: measured here: total cells without miR-34 induction.

The term inhibition denotes the change of the read-out against control, counted positive when it falls. Regarding `CCCOC(=O)c1c(-c2ccccc2)nc(CC)c(C(=O)SCC)c1CCC`, the period change in assay [1] was -0.02 h (inactive). For the same compound, in assay [2], the inhibition is -3% (inactive). In assay [3], the fluorescence ratio (interference) was 1 (inactive). Besides, the fold change in assay [4] (setting [7]) was 1.01 (inactive); in assay [4] (setting [8]) it was 0.935. Moreover, the cell count was 9020 in assay [4] (setting [9]) and 8910 in assay [4] (setting [10]). Also, the compound was called inactive in assay [5]. In assay [6], the z-score was -1.19 (inactive).
Regarding `Cc1cn([C@H]2C[C@@H](N=[N+]=[N-])[C@@H](CO)O2)c(=O)[nH]c1=O`, the period change in assay [1] is 0.06 h (inactive). In addition, in assay [2], the inhibition is -1% (inactive). In addition, the fluorescence ratio (interference) in assay [3] was 0.9 (inactive). The fold change in assay [4] (setting [7]) is 1.13 (inactive); in assay [4] (setting [8]) it was 1.91. The cell count in assay [4] (setting [9]) amounted to 8200; in assay [4] (setting [10]) it was 7230. Besides, the compound was called inactive in assay [5]. Moreover, the z-score in assay [6] was 0.445 (inactive).
On to `COc1cc(C(O)CO)ccc1OS(=O)(=O)O` (stereo not drawn), for which the period change in assay [1] is -0.25 h (inactive). Also, in assay [2], the inhibition is -2% (inactive). In addition, in assay [3], the fluorescence ratio (interference) is 1 (inactive). Besides, the fold change in assay [4] (setting [7]) is 1.02 (inactive); in assay [4] (setting [8]), 1.08. Also, the cell count is 10400 in assay [4] (setting [9]) and 10200 in assay [4] (setting [10]). Besides, the compound was classed as inactive in assay [5]. Besides, the z-score in assay [6] is 0.025 (inactive).
Consider `NC(C(=O)N[C@@H]1C(=O)N2C(C(=O)O)=C(Cl)CS[C@H]12)c1ccccc1` (stereo partly drawn), for which, in assay [1], the period change is 0.03 h (inactive). For the same compound, the inhibition in assay [2] was 0% (inactive). Besides, the fluorescence ratio (interference) in assay [3] was 1 (inactive). The fold change in assay [4] (setting [7]) is 1.02 (inactive); in assay [4] (setting [8]), 2.15. The cell count in assay [4] (setting [9]) is 10500; in assay [4] (setting [10]) it was 10300. In addition, the compound was called inactive in assay [5]. In addition, the z-score in assay [6] is 0.38 (inactive).
For the compound `COC(=O)C(N)Cc1ccc(Cl)cc1` (stereo not drawn), the period change in assay [1] was -0.02 h (inactive). Also, the inhibition in assay [2] was 1% (inactive). Further, the fluorescence ratio (interference) in assay [3] was 1 (inactive). Besides, the results for the fold change in assay [4] (setting [7]) and in assay [4] (setting [8]) were 0.984 (inactive) and 1.85, respectively. Further, the figures for the cell count in assay [4] (setting [9]) and in assay [4] (setting [10]) were 9580 and 9740, respectively. Further, in assay [5], the result was inactive. For the same compound, in assay [6], the z-score is 0.46 (inactive).
For the compound `N[C@@H](Cc1ccc(F)cc1)C(=O)O`, in assay [1], the period change was -0.05 h (inactive). For the same compound, the inhibition in assay [2] is -1% (inactive). In assay [3], the fluorescence ratio (interference) is 1 (inactive). Also, the values for the fold change in assay [4] (setting [7]) and in assay [4] (setting [8]) were 1.04 (inactive) and 0.805, respectively. In addition, the cell count came to 9710 in assay [4] (setting [9]) and 9330 in assay [4] (setting [10]). In addition, in assay [5], the compound was classed as inactive. For the same compound, in assay [6], the z-score was 0.26 (inactive).
For the compound `[Li+]`, the period change in assay [1] is -0.09 h (inactive). For the same compound, the inhibition in assay [2] was -1% (inactive). Besides, the fluorescence ratio (interference) in assay [3] was 1 (inactive). For the same compound, the fold change in assay [4] (setting [7]) is 0.887 (inactive); in assay [4] (setting [8]) it was 0.586. The cell count was found to be 9680 in assay [4] (setting [9]) and 10900 in assay [4] (setting [10]). For the same compound, the compound was classed as inactive in assay [5]. Besides, the z-score in assay [6] was -0.05 (inactive).
As to `CSc1nc(N)c2ncn([C@@H]3O[C@H](COP(=O)(O)OP(=O)(O)O)[C@H](O)C3O)c2n1` (stereo partly drawn), the period change in assay [1] is -0.26 h (inactive). In assay [2], the inhibition is 33% (inactive). The fluorescence ratio (interference) in assay [3] was 0.9 (inactive). Also, the fold change is 1.03 (inactive) in assay [4] (setting [7]) and 1.82 in assay [4] (setting [8]). The cell count in assay [4] (setting [9]) was 11000; in assay [4] (setting [10]), 10800. Moreover, the compound was called inactive in assay [5]. In addition, in assay [6], the z-score is 0.32 (inactive).
As for `O=c1cc(-c2ccccc2)[nH]c2nc(Cl)ccc12`, the period change in assay [1] is -0.07 h (inactive). The inhibition in assay [2] was -3% (inactive). The fluorescence ratio (interference) in assay [3] is 1 (inactive). Further, the fold change is 0.977 (inactive) in assay [4] (setting [7]) and 1.95 in assay [4] (setting [8]). The cell count in assay [4] (setting [9]) was determined as 3650; in assay [4] (setting [10]), 3740. Further, the outcome in assay [5] was inactive. The z-score in assay [6] is -0.5 (inactive).
Take `CC(N)(Cc1ccc(O)cc1)C(=O)O` (stereo not drawn): in assay [1], the period change is -0.14 h (inactive). Further, the inhibition in assay [2] is -1% (inactive). The fluorescence ratio (interference) in assay [3] was 0.9 (inactive). For the same compound, the figures for the fold change in assay [4] (setting [7]) and in assay [4] (setting [8]) were 1 (inactive) and 0.646, respectively. The cell count in assay [4] (setting [9]) and in assay [4] (setting [10]) was 9440 throughout. For the same compound, the compound was classed as inactive in assay [5]. Further, the z-score in assay [6] was 1.32 (inactive).
On to `CC(=O)C(C)=O`, for which, in assay [1], the period change is -0.125 h (inactive). In addition, the inhibition in assay [2] was -3% (inactive). The fluorescence ratio (interference) in assay [3] is 1 (inactive). Also, the figures for the fold change in assay [4] (setting [7]) and in assay [4] (setting [8]) were 1.06 (inactive) and 0.938, respectively. The cell count in assay [4] (setting [9]) was determined as 10100; in assay [4] (setting [10]), 9490. Further, in assay [5], the call was inactive. Besides, the z-score in assay [6] was 0.23 (inactive).
Take `Fc1ccc(C(OCCCc2cnc[nH]2)c2ccc(F)cc2)cc1`: the period change in assay [1] is 0.11 h (inactive). The inhibition in assay [2] is -1% (inactive). Besides, in assay [3], the fluorescence ratio (interference) is 1 (inactive). Moreover, the fold change is 0.951 (inactive) in assay [4] (setting [7]) and 0.647 in assay [4] (setting [8]). Further, the cell count in assay [4] (setting [9]) is 8620; in assay [4] (setting [10]), 9060. Also, the compound was classed as inactive in assay [5]. For the same compound, the z-score in assay [6] was -1.19 (inactive).
